Compounds with a hit are over-represented: about 1.5% of the library has one in this group of screens.
TLR4 MyD88 comp: TLR4-MyD88 interaction inhibition in cells | O00206+Q99836 | HeLa CL3-4 TLR4/MyD88 BLA complementation, FRET ratio | hit rate 0.18% among 200,000 | inhibition, % at 8.4 µM; in the data active = inhibition above about 25%;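 also: 0% = vehicle and 100% = reference inhibitor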
NOD2-RIPK2 inh: blocks binding of human NOD2 to RIPK2. CHO BLA complementation NOD2-RIPK2, CCF4 ratio. inhibition, % at 4.98 µM. hit rate 0.38% among 360,000. AID 624267; in the data active = inhibition above about 21%;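 also: 0% = vehicle only and 100% = reference blocker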
TLR9-MyD88 inh: blocks human TLR9 binding to MyD88; hit rate 0.21% among 340,000; inhibition, % at 4.98 µM; CHO BLA complementation TLR9-MyD88, CCF4 FRET ratio;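 active = inhibition above the mean over all tested compounds plus 3 SD, cut at about 21% in these data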;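 also: 0% = DMSO only wells and 100% = clavulanate BLA inhibitor control wells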
Target sequence (Q99836 whole entry, looked up): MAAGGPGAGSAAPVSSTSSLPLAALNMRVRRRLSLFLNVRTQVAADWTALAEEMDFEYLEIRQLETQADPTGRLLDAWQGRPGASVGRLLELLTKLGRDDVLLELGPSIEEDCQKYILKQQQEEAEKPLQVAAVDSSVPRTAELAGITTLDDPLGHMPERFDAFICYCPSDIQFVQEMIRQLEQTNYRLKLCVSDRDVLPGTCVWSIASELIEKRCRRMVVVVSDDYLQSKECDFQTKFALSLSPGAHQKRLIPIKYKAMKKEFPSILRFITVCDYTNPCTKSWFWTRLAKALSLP
Target sequence (Q9NR96 whole entry, looked up): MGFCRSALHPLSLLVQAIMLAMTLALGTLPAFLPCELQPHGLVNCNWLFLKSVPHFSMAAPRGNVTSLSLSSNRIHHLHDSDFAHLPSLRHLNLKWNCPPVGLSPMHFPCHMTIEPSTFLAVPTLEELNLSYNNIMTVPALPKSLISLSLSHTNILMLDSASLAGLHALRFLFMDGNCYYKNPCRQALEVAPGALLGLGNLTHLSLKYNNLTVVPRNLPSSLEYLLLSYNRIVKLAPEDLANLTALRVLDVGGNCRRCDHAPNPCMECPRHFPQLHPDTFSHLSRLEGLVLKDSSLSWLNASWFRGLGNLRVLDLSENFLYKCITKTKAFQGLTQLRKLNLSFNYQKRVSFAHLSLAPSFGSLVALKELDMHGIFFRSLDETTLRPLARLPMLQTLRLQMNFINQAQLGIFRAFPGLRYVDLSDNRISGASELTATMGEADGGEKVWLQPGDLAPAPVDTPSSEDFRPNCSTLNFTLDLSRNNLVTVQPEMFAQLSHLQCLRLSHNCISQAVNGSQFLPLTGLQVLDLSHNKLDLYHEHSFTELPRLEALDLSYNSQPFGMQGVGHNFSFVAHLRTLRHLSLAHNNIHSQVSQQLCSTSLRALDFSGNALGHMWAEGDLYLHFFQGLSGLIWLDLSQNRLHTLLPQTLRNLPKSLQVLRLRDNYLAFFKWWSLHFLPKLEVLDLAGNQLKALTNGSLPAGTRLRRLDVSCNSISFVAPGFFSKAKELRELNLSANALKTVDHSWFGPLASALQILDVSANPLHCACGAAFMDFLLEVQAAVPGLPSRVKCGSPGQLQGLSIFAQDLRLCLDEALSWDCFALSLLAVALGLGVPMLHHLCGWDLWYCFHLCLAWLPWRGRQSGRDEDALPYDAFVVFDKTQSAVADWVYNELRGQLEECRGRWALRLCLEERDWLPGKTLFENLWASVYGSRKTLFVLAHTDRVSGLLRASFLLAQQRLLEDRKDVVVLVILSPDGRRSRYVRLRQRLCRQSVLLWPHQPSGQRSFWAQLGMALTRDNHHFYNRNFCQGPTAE
Myeloid diff MLP: myeloid differentiation induction; hit rate 1% among 360,000; AID 624256; calls only at 10 µM; ER-HoxA9 myeloid progenitors, lysozyme-GFP differentiation, flow cytometry;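 active = normalized GFP-positive differentiation at or above the plate's own cutoff, the solvent-only control mean plus 3 SD; inconclusive = no clear call, values can overlap the other calls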;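 also: cells exposed to compound for four days before flow analysis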
The depositor's hits bear a star; i = inactive; u = inconclusive; x = no result given; + = active, no number; ! = not confirmed by another sample.

SMILES	TLR4 MyD88 comp	NOD2-RIPK2 inh	TLR9-MyD88 inh	Myeloid diff MLP
Cn1c(=O)[nH]c(=O)c2c1nc(Br)n2CCCO	14.9	3.7	-9.5	+
COc1ccc(-n2c(C)cc(C(=O)COc3ccc(C)nc3[N+](=O)[O-])c2C)cc1	-4.5	-4.2	-2.9	i
N#CC(C#N)=C1C=C2C=C(N3CCOCC3)CCC2CC1 (stereo not given)	-4.3	0.3	-1.6	+
COCCCNC(=O)C[C@H]1C[C@H](C(=O)N2CCCCC2)[C@@]2(C)c3[nH]c4ccc(Cl)cc4c3CCN2C1=O	x	-1.7	-3.0	+
COc1cc(C(O)c2nc(-c3csc4ccccc34)cs2)ccc1F (stereo not given)	x	-1.3	x	i
O=C(/C=C/c1ccccc1)c1ccc2c(c1)OCO2	x	-8.5	5.7	i
COc1ccc(S(=O)(=O)NC2CC2)cc1Br	x	-35.9	14.2	+
COc1ccc(-c2cc3nc(C)cc(N4CCN(C(=O)c5cccnc5)CC4)n3n2)cc1	x	12.3	-11.2	i
Cc1cc(C)c(-c2nc3ccccc3s2)[nH]1	x	11.8	-2.5	+
O=C(NCCOc1ccccc1)C1C(=O)Nc2ccccc2C(=O)N1C1CCCCC1 (stereo not given)	x	-4.7	x	i
COC1=CC(=O)OC(c2ccc(C(F)(F)F)cc2)C1 (stereo not given)	x	-8.9	x	i
O=C(CNc1cccc2ccccc12)N/N=C/c1ccc([N+](=O)[O-])o1	1.0	-0.5	0.1	i
O=C1c2ccccc2-n2c1nc1ccccc1c2=O	6.3	-7.5	1.9	+
CCCCNC(=O)C[C@@H]1C[C@@]2(C(=O)OCC)CCC=C2N(Cc2ccc(Cl)cc2Cl)C1=O	x	-7.1	x	i
CCC(C)(C(=O)NC1CCCC1)N(Cc1ccco1)C(=O)c1ccc2c(c1)OCO2 (stereo not given)	-4.1	-6.8	2.0	+
O=C1CS(=O)(=O)N(Cc2cccc(F)c2)c2ccc(Br)cc21	x	5.8	-4.4	i
Cc1cc([N+](=O)[O-])ccc1NC(=O)CN1C2CCC1CC(NC(=O)NC13CC4CC(CC(C4)C1)C3)C2 (stereo not given)	-12.5	-3.1	-10.7	+
COc1ccccc1-c1nnc(NC(C)=O)s1	-15.7	-4.3	10.2	i
CO/N=C\CC(=O)Nc1ccc(Cl)cc1Cl	12.4	5.4	1.1	+
CSCCC(C(=O)NC(C)(C)C)n1c(-c2ccc(C)cc2)nc2ccccc21 (stereo not given)	x	-2.2	x	i
CCN(CC)S(=O)(=O)c1ccc(Cl)c(C(=O)OC)c1	-1.1	-7.3	-2.5	+
CCN(CCCNc1cc2c(c(N)c1S(=O)(=O)O)C(=O)c1ccccc1C2=O)c1ccccc1	x	-7.4	-0.3	i
O=C1NC(=S)S/C1=C/c1ccc(N2CCOCC2)o1	-0.8	-6.7	-1.9	+
O=[N+]([O-])c1cccc(-c2nc(-c3cccs3)c(-c3cccs3)[nH]2)c1	-9.3	3.0	-11.4	i
COc1ccc(NC(=O)[C@@H]2O[C@H](CO)[C@H](O)[C@H](O)[C@H]2O)cc1F	x	-5.7	x	i
SMILES	TLR4 MyD88 comp	NOD2-RIPK2 inh	TLR9-MyD88 inh	Myeloid diff MLP
C#CCOCCOCCOCCNc1nc(N2CCN(C(=O)CCCCCCCCCCNC(=O)Cn3cc(C[C@@H](C)O)nn3)CC2)nc(N2CCN(C(=O)CCCCCCCCCCNC(=O)[C@H](CCCCN)n3cc(C[C@@H](C)CC)nn3)CC2)n1	x	24.1*	-1.7	i
Cn1nccc1C(=O)Nc1sc2c(c1C#N)CCCC2	x	-10.5	6.9	i
O=C(O)C1CCCN1S(=O)(=O)c1ccccc1 (stereo not given)	9.2	-9.6	-1.7	+
CC1Cn2c(nnc2-c2cccc(Cl)c2)S1 (stereo not given)	2.0	-8.9	-5.2	i
Cc1c(N=C/C=C2/N(C)c3ccccc3C2(C)C)c(=O)n(-c2ccccc2)n1C	0.8	0.3	2.6	+!
CC(=O)Nc1cccc(-c2ccnc3c2CC(C)(C(=O)NCCC(F)(F)F)O3)c1 (stereo not given)	x	0.9	x	+
CCOC(=O)CCSc1nc(C)cc(C(F)(F)F)c1C#N	-2.5	-9.8	-4.3	+
CN(C)c1ccc(-c2nc3ccccc3n2C)cc1	-8.1	-7.0	-9.0	i
N#CCC(=O)Nc1ccc(C(=O)Nc2cccc(S(=O)(=O)N3CCCC3)c2)cc1	x	-2.9	5.6	i
COC(C[C@H]1O[C@@H]1[C@H](O)COCc1ccccc1)OC	x	-0.1	-10.2	+
CSC1=NC(C)(C)C=C(/C=C/c2ccc(Cl)cc2Cl)N1	5.2	3.2	-3.6	+
O=C1CCCN1CCC1CCN(C2CC(=O)N(c3ccc(Cl)cc3)C2=O)CC1 (stereo not given)	14.8	21.9*	-2.7	i
CCOC(=O)CC12CN3CN(C1)CC(CC(=O)OCC)(C3)C2=O	-4.0	-3.8	-1.6	+
O=C(Nc1ccc(F)cc1)c1sccc1SCc1cccc(C(F)(F)F)c1	5.6	13.8	7.5	i
C/C(CC(=O)Nc1ccc2c(c1)OCCO2)=N\NC(=O)COc1ccccc1C	x	-6.2	-1.2	i
COc1ccc(N2C(=O)[C@@H]3[C@H](C2=O)[C@H](C(=O)c2ccc(OC(C)=O)cc2)N2N=CC=C[C@@H]32)cc1	12.9	x	x	x
CC(C)NC(=O)c1cc(C2CCCCN2S(=O)(=O)c2cccc3cccnc23)on1 (stereo not given)	x	-10.2	x	i
N#Cc1ccc(-c2ccc(Cl)cc2)nc1SCC(=O)c1cccc(Cl)c1	2.8	-6.2	2.3	+
CN1CCN(C2CN(Cc3cn(Cc4ccc(F)cc4)nn3)S(=O)(=O)C2)CC1 (stereo not given)	x	2.6	x	i
Cc1ccc(S(=O)(=O)N2CC3(O)CN(C(=O)OC(C)C)N(C(=O)OC(C)C)CC3(OC(=O)NC3CCCC3)C2)cc1 (stereo not given)	x	4.8	1.0	i
C[C@@H](c1ccccc1)N1C[C@H](COCc2ccccc2)Oc2cc(N3CC[C@@H](O)C3)ccc2S1(=O)=O	x	5.8	x	+
COc1ccc(Br)cc1CNC(=O)CCCc1cn(C)c2ccccc12	-5.0	-13.4	-5.4	+
Cc1ccc2c(c1)/C(=N/OS(=O)(=O)c1ccccc1)CCS2	4.8	-6.6	-0.3	i
C/C(=N\Nc1ccc([N+](=O)[O-])cc1)c1ccc(N)cc1	10.4	20.1	10.1	i
COC(=O)c1ccc(C(=O)OC)c(NC(=O)Cc2cccs2)c1	x	-10.3	1.8	i
CCOC(=O)c1ccc(N=c2sc(C(=O)OC)cc(=O)n2CCCN2CCOCC2)cc1	-10.0	-5.5	0.1	+!
Fc1ccc(C(c2nnnn2C2CCCCC2)N2CCCC2)cc1 (stereo not given)	7.3	0.2	-5.9	i
